# Of roughly 7,900 targets only a part is listed; those with a hit were picked by preference. About 0.6% of all pairs of compound and target were hits. Values without a mark were called inactive.
# Legend:
# Assay in all cases: log2 fold change, soluble protein after heating vs DMSO (PISA); higher = thermal stabilisation; K562 cells, 10 uM, 30 min; active = over 0.2 and 3.5 SD of the protein, either way, in both replicates (recomputed)
# [1] = compound: CC[C@@H]1C(=O)N(C)c2cnc(Nc3ccc(C(=O)NC4CCN(C)CC4)cc3OC)nc2N1C1CCCC1
# Procedure, shortened: (§1)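 K562 cells (2×10^6 cells/mL) were treated with 10 μM compound for 30 min, and aliquots were heated for 3 min over 48°C-58°C. Pooled aliquots were extracted in PBS with 0.5% NP-40 at 4°C, and the supernatant after 21,000xg for 90 min was measured by TMTpro 16plex LC-MS/MS with channel sums equalised. Reported thermal stability, relative to control samples and from duplicates, is a log2 fold change.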
# volasertib = compound: CC[C@@H]1C(=O)N(C)c2cnc(Nc3ccc(C(=O)N[C@H]4CC[C@H](N5CCN(CC6CC6)CC5)CC4)cc3OC)nc2N1C(C)C [volasertib]
# Procedure, shortened: as §1
# [2] = compound: CC[C@H](C)N1C=C(C2=C(C=C(C=C21)C3=CN=C(C=C3)N4CCNCC4)C(=O)NCC5=C(C=C(NC5=O)C)C)C
# Procedure, shortened: as §1
# epoxomicin = compound: CC[C@H](C)[C@@H](C(=O)N[C@@H]([C@@H](C)O)C(=O)N[C@@H](CC(C)C)C(=O)[C@]1(CO1)C)NC(=O)[C@H]([C@@H](C)CC)N(C)C(=O)C [epoxomicin]
# Procedure, shortened: as §1
# [3] = compound: CCn1c(C(=O)N(C2CC2)C2CC2)cc2c3c(ncn3C)c(Nc3cc(C)n(C)n3)nc21
# Procedure, shortened: as §1
# [4] = compound: CCn1cc(-c2ccnc3[nH]c(-c4cccc(CN(C)C)c4)cc23)c(-c2ccc(NC(=O)N(C)C)cc2)n1
# Procedure, shortened: as §1
# [5] = compound: CN(C)CC(=O)Nc1ccc2[nH]c(=O)c3ccccc3c2c1
# Procedure, shortened: as §1
# rosiglitazone = compound: CN(CCOC1=CC=C(C=C1)C[C@H]2C(=O)NC(=O)S2)C3=CC=CC=N3 (racemic) [rosiglitazone]
# Procedure, shortened: as §1
# [6] = compound: CN1C2=C(C3=C1C(=O)N(N=C3)CC4=CC(=CC=C4)N)SC(=C2)S(=O)C
# Procedure, shortened: as §1
# [7] = compound: CN1CCC(CNc2ccc3ncc(-c4cccc(OC(F)(F)F)c4)n3n2)CC1
# Procedure, shortened: as §1
# saracatinib = compound: CN1CCN(CCOc2cc(OC3CCOCC3)c3c(Nc4c(Cl)ccc5c4OCO5)ncnc3c2)CC1 [saracatinib]
# Procedure, shortened: as §1
# sotrastaurin = compound: CN1CCN(c2nc(C3=C(c4c[nH]c5ccccc45)C(=O)NC3=O)c3ccccc3n2)CC1 [sotrastaurin]
# Procedure, shortened: as §1
# alvocidib = compound: CN1CC[C@H](c2c(O)cc(O)c3c(=O)cc(-c4ccccc4Cl)oc23)[C@H](O)C1 [alvocidib]
# Procedure, shortened: as §1
# Tubastatin A = compound: CN1CCc2c(c3ccccc3n2Cc2ccc(C(=O)NO)cc2)C1 [Tubastatin A]
# Procedure, shortened: as §1
# [8] = compound: CNC(=O)C1=CC=CC=C1NC2=NC(=NC=C2Cl)NC3=C(C=C(C=C3)N4CCOCC4)OC
# Procedure, shortened: as §1
# defactinib = compound: CNC(=O)c1ccc(Nc2ncc(C(F)(F)F)c(NCc3nccnc3N(C)S(C)(=O)=O)n2)cc1 [defactinib]
# Procedure, shortened: as §1
# rucaparib = compound: CNCc1ccc(-c2[nH]c3cc(F)cc4c3c2CCNC4=O)cc1 [rucaparib]
# Procedure, shortened: as §1
# [9] = compound: CNc1nc(-c2ccc3c(N)n[nH]c3c2)cc(N2C[C@@H](C(=O)NC3CCCCC3)CC[C@H]2C)n1
# Procedure, shortened: as §1
# encorafenib = compound: COC(=O)N[C@@H](C)CNc1nccc(-c2cn(C(C)C)nc2-c2cc(Cl)cc(NS(C)(=O)=O)c2F)n1 [encorafenib]
# Procedure, shortened: as §1
# [10] = compound: COC(=O)[C@H](CCSC)NC(=O)C1=C(C=C(C=C1)NC[C@H](CS)N)C2=CC=CC=C2
# Procedure, shortened: as §1
# Chain of UniProt O00763 (O00763 whole entry, looked up): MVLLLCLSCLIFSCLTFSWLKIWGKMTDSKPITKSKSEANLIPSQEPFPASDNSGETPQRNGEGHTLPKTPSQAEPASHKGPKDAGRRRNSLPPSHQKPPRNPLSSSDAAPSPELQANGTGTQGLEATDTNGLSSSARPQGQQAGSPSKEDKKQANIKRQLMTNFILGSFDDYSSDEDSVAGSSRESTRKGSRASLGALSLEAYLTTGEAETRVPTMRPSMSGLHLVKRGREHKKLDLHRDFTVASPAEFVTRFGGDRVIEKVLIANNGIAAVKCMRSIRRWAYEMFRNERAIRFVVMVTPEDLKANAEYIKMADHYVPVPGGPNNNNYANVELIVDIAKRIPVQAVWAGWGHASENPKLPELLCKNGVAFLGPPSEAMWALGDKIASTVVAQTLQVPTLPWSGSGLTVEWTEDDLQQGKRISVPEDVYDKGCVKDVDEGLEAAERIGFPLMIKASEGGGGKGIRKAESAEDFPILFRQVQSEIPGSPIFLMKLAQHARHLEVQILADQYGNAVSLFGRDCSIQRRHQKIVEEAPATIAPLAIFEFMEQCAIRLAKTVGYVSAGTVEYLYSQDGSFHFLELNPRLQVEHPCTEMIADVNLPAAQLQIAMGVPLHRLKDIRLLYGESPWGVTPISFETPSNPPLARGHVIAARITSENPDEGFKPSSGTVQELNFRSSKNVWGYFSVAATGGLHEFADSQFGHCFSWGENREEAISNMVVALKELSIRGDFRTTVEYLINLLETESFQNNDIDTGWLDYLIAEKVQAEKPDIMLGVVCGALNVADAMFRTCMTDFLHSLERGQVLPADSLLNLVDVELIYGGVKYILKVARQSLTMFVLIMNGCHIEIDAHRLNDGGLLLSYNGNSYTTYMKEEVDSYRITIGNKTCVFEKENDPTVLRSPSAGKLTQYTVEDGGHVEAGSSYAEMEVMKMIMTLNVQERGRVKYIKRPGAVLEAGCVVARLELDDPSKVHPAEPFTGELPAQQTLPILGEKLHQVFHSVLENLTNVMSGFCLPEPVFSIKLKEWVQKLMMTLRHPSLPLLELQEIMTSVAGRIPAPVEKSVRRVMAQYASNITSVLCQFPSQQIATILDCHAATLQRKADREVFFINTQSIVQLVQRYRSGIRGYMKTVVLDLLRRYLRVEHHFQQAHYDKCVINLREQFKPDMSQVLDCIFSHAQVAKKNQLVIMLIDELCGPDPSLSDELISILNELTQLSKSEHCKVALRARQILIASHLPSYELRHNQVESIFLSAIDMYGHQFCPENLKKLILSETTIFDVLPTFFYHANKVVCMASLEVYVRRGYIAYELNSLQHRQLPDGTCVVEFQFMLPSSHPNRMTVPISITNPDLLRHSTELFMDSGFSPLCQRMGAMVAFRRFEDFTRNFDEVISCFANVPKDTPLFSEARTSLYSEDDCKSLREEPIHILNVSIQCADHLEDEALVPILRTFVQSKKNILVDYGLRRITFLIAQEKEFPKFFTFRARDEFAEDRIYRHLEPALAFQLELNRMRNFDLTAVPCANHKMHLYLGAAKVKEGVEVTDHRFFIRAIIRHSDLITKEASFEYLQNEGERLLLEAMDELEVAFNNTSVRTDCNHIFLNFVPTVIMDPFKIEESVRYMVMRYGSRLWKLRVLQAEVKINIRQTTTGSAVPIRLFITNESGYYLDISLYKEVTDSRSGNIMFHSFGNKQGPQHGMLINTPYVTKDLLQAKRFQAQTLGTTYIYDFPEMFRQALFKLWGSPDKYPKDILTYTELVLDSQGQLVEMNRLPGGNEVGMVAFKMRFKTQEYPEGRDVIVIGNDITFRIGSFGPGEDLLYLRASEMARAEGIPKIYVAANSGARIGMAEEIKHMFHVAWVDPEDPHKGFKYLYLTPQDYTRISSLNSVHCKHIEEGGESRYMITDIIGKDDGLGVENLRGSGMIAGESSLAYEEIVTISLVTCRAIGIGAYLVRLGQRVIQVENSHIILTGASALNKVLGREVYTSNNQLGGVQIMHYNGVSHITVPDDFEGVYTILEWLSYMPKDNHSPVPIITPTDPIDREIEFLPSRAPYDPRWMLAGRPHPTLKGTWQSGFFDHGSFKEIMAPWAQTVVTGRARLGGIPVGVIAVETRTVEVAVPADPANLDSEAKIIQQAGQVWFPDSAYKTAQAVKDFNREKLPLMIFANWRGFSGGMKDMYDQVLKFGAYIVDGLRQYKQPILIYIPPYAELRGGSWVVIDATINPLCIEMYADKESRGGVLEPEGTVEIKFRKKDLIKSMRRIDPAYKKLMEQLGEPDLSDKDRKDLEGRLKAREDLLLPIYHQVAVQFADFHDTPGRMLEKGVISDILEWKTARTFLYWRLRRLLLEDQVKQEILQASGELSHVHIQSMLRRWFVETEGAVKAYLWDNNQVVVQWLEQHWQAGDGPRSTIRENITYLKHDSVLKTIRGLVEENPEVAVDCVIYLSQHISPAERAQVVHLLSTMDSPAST
# Chain of UniProt Q53FZ2 (Q53FZ2 whole entry, looked up): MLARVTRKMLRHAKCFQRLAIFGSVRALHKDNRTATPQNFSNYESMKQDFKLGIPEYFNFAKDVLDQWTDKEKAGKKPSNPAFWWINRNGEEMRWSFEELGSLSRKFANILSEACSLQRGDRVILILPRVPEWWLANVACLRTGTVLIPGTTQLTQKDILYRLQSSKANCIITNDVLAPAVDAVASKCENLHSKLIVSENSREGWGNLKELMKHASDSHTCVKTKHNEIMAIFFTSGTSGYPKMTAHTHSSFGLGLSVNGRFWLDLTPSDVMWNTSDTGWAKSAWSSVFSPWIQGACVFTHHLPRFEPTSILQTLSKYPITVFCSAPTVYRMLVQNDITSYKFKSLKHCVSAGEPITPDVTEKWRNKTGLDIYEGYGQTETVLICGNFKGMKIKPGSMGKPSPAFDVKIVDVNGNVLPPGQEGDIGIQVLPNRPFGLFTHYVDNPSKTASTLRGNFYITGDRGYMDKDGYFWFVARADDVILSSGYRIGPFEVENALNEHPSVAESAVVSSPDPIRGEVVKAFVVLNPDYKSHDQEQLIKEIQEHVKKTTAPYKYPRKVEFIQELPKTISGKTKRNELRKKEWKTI
# Chain of UniProt Q9NQ11 (Q9NQ11 whole entry, looked up): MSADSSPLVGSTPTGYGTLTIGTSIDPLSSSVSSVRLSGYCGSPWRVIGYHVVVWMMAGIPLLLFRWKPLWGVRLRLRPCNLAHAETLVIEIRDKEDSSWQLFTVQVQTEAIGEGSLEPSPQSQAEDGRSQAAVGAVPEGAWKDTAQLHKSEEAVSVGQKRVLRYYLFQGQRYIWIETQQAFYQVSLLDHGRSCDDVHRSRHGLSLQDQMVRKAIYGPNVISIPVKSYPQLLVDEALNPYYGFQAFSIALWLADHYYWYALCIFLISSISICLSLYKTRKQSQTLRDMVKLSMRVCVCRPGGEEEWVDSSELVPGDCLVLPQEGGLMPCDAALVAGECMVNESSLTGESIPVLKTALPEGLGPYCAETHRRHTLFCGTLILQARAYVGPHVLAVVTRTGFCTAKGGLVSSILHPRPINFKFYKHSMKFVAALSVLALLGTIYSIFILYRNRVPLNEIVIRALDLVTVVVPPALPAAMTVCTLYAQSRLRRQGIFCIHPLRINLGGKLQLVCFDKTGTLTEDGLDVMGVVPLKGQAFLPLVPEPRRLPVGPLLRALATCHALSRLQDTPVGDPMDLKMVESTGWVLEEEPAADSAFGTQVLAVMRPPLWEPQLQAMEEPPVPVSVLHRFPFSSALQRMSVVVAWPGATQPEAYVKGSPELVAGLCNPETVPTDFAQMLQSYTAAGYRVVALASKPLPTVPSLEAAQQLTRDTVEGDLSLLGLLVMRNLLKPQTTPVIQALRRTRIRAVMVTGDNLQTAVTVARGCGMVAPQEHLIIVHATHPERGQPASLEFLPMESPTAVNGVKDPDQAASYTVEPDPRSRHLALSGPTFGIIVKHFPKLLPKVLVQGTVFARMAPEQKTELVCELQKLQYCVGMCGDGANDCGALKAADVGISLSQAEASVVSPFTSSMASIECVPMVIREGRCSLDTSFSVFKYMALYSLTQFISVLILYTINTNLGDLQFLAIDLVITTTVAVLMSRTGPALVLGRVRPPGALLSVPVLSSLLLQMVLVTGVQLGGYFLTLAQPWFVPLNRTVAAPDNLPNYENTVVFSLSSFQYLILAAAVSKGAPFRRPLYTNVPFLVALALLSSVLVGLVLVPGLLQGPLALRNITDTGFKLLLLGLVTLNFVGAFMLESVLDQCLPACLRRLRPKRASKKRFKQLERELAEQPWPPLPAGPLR
# Chain of UniProt Q8N2F6 (Q8N2F6 whole entry, looked up): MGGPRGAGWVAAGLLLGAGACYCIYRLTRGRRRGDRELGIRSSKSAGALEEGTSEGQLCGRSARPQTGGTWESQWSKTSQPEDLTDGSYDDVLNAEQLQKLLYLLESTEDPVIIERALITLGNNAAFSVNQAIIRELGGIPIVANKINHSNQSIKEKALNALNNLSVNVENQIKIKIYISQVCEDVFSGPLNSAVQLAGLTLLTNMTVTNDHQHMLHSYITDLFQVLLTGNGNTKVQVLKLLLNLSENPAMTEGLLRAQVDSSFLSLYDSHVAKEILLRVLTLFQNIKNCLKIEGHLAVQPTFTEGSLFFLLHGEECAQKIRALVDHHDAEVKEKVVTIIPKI
# Chain of UniProt P56211 (P56211 whole entry, looked up): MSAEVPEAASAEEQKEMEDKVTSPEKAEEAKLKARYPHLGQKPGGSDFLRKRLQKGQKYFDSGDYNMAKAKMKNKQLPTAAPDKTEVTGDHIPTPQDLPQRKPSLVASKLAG
# Chain of UniProt Q96GS6 (Q96GS6 whole entry, looked up): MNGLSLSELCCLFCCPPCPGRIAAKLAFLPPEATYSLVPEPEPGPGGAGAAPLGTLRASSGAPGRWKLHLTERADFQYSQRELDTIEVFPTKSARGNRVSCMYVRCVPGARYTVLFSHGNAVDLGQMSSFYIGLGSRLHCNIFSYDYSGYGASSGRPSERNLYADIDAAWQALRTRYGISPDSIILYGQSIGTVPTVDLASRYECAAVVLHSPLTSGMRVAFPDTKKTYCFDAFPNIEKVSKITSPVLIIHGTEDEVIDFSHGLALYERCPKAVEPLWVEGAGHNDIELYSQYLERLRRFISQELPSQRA
Target,log2 fold change [1],log2 fold change (volasertib),log2 fold change [2],log2 fold change (epoxomicin),log2 fold change [3],log2 fold change [4],log2 fold change [5],log2 fold change (rosiglitazone),log2 fold change [6],log2 fold change [7],log2 fold change (saracatinib),log2 fold change (sotrastaurin),log2 fold change (alvocidib),log2 fold change (Tubastatin A),log2 fold change [8],log2 fold change (defactinib),log2 fold change (rucaparib),log2 fold change [9],log2 fold change (encorafenib),log2 fold change [10]
ACIN1 (UniProt Q9UKV3),-0.017,-0.056,-0.012,-0.048,-0.057,0.004,-0.034,0.008,-0.021,-0.097,-0.027,-0.01,-0.057,0.032,-0.165,-0.253 (active),-0.017,-0.054,-0.038,0.003
ACAP2 (UniProt Q15057),-0.034,-0.192,0.066,-0.002,-0.007,-0.015,0.065,0.023,-0.004,0.063,-0.02,-0.029,-0.068,0.001,0.031,-0.032,-0.016,-0.04,0.062,-0.026
ARMC10 (UniProt Q8N2F6),-0.062,-0.333 (active),0.075,0.022,-0.017,-0.008,0.062,0.015,0.002,-0.044,0.012,-0.123,0.002,0.109,0.079,-0.03,0.157,0.006,0.142,-0.049
ALG11 (UniProt Q2TAA5),-0.034,-0.17,0.126,0.038,-0.075,0.006,0.018,0.021,-0.109,0.042,0.047,0.013,-0.064,-0.023,-0.018,-0.021,-0.015,-0.021,0.073,-0.082
ACSM3 (UniProt Q53FZ2),0.021,-0.092,0.062,0.146,-0.03,-0.02,0.154,0.046,-0.099,-0.145,0.031,0.018,-0.021,0.009,0.053,-0.148,0.142,-0.09,0.021,-0.064
ATP13A3 (UniProt Q9H7F0),-0.085,0.077,0.016,0,-0.014,-0.022,-0.012,0.128,-0.011,-0.401 (active),-0.029,0.048,-0.159,0.002,-0.005,-0.014,0.091,0.013,0.037,0.037
ARPP19 (UniProt P56211),0.013,0.016,-0.01,0.041,0.029,-0.052,0.032,0.001,0.069,-0.041,-0.002,0.01,0.032,-0.047,-0.015,-0.089,-0.05,-0.056,-0.016,0.002
B4GALNT1 (UniProt Q00973),-0.243,-0.097,-0.115,-0.059,0.078,0.01,0.143,0.025,-0.103,0.173,-0.143,-0.07,0.177,-0.057,-0.021,-0.182,0.017,0.025,0.144,-0.425
BST2 (UniProt Q10589),0.091,0.206,-0.062,-0.025,-0.003,0.045,-0.008,-0.055,0,0.223 (active),0.003,-0.097,-0.005,-0.055,-0.063,0.03,-0.008,-0.07,0,0.012
ABHD17A isoform 2 (UniProt Q96GS6),-0.072,-0.172,-0.084,-0.057,-0.058,-0.17,-0.067,0.009,-0.015,-0.377 (active),0.002,0.01,0.04,0.065,-0.595 (active),-0.008,0.017,-0.052,0.104,0.059
ACO2 (UniProt Q99798),0.043,0.037,0.022,0.046,-0.011,-0.115,0.055,-0.023,-0.118,-0.344 (active),0.005,-0.017,-0.107,-0.021,0.016,-0.083,-0.034,0.021,0.027,-0.037
ASH2L (UniProt Q9UBL3),-0.117,-0.327 (active),0.079,0.041,-0.017,-0.012,-0.003,-0.004,0.001,-0.012,0.023,-0.025,-0.035,0.052,0.023,-0.12,0.012,-0.036,0.037,-0.009
ATP13A2 (UniProt Q9NQ11),-0.141,-0.103,-0.074,0.003,0.012,-0.031,-0.002,0.066,0.058,-0.509 (active),0.061,0.036,0.023,0.026,0.015,-0.116,0,0.039,-0.027,0.026
ACACB (UniProt O00763),-0.006,-0.468,0.083,-0.1,-0.194,0.086,0.061,0.167,0.308,0.104,-0.166,-0.383,0.033,0.087,-0.083,0.016,0.291,0.228,0.089,-0.137
ATR (UniProt Q13535),-0.063,-0.197,-0.02,0.048,-0.071,-0.041,0.052,0.049,-0.017,0,-0.044,-0.013,-0.107,0.02,0.014,-0.035,0.008,0.039,0.008,-0.024
ATP6V0A1 isoform 3 (UniProt Q93050),-0.056,0.174,-0.01,0.044,0.034,-0.054,-0.009,-0.017,0.239,-0.137,-0.253,-0.236,0.06,0.089,-0.052,0.125,0.154,0.032,0.196,-0.02

# From the supplement of paper PMC10849652
